Screening data from PubChem.
ELG1 genotoxic: genotoxicity induction in ELG1-luciferase HEK293T cells. 330,000 compounds, 1.3% hits. AID 504466. HEK293T ELG1-luciferase reporter, luminescence, 16 h. Potency, µM (doses to about 46 µM), without a hit: at the top dose activity change, positive = activation, hits mostly activators; also: % of control where 0% means no effect; nearly all actives have a fitted effect of over 60% in size
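HEK293T cells expressing luciferase-tagged ELG1 were treated with compound or DMSO for 16 hr at 37°C. Luciferase activity was then read after 30 min with ONE-Glo at room temperature; rising signal flags genetic stress.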
Rab9 prom act: activators of Rab9 promoter; 320,000 compounds, 2.8% hits; Potency, µM (titrated, usually from 9.22 µM), inactives show at the highest dose activation, negative = inhibition, hits mostly activators; Huh7 Rab9 promoter-luciferase reporter, luminescence, 24 h; also: % of control where 0% means no effect; nearly all actives have a fitted effect of over 60% in size
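Luciferase signal after 10 min detection reagent at ambient indicates Rab9 promoter upregulation; stably transfected Huh7 cells were treated 24 h with compound in DMSO at 37 °C, 5% CO2.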
SMN2 splice enh: increases expression of the SMN2 splice variant; HEK293 SMN2-luciferase splicing reporter, luminescence, 30-36 h; Potency, µM (titrated, usually from 46.1 µM), for inactives: at the top dose activity change, positive = activation, actives largely listed as activators; 210,000 compounds, 2.8% hits; also: % of control where 0% means no effect; nearly all actives have a fitted effect of over 55% in size
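qHTS luciferase splicing reporter: luminescence rises when SMN2 exon 7 is included in transfected HEK293 cells. Compound exposure lasted 30-36 h at 37C, with 4.5 mM final sodium butyrate as control, followed by a ONE-Glo read.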
NPC1 promoter act: NPC1 promoter activation; Huh7 NPC1 promoter luciferase reporter, 24 h; Potency, µM (titrated, usually from 9.22 µM), for the others: top-dose activation, hits mostly activators; 320,000 compounds, 2.4% hits; also: % of control where 0% means no effect; nearly all actives have a fitted effect of over 60% in size
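Huh7 reporter cells (NPC1 promoter driving luciferase) are dosed with compound for 24 h at 37 °C, 5% CO2; luciferase detection reagent is then added and luminescence measured after 10 min at ambient temperature.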
FLuc counter: inhibits or activates purified firefly luciferase, miR-21 counter-screen | P08659 | purified FLuc, Km substrates, luminescence inhibition | Potency, µM (top dose mostly 57.5 µM), without a hit: top-dose activity change, negative = inhibition, hits mostly inhibitors | 360,000 compounds, 6.9% hits;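 also: plate controls were vehicle for no effect and reference inhibitor for full effect; nearly all actives have a fitted effect of over 55% in size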
Target sequence (P08659 whole entry, looked up): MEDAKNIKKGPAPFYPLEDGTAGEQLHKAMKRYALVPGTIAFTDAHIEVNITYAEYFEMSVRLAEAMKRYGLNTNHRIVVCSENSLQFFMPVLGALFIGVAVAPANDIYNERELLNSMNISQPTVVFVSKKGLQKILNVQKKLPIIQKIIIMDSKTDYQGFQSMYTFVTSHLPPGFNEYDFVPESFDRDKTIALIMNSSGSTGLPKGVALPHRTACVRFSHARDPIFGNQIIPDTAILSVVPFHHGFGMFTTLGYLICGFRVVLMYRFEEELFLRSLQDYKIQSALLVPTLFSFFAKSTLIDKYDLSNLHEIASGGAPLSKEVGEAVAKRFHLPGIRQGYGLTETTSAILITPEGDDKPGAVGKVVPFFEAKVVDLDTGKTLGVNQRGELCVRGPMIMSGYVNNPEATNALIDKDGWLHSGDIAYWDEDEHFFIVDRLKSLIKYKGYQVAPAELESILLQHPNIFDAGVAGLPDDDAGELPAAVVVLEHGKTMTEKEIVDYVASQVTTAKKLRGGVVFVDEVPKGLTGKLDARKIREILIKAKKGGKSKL
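Purified P. pyralis luciferase (10nM final) with 10uM D-luciferin and 10uM ATP (Km levels) in 50mM Tris acetate pH 7.5, 10mM Mg acetate, 0.01% Tween-20, 0.05% BSA; qHTS 6-point titration, ~60 µM downward; luminescence read.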
An asterisk follows results filed as active; ? = inconclusive; . = no result given; ! = a repeat was not active; [ ] = remark or other dose. The list is not random: actives were taken first. Their share in the collection is about 7.5%. Calls follow the shape of the dose curve; as a rule, active = well fitted curve in the direction sought with a large enough effect; inconclusive = small, poorly fitted or top-dose-only effect, or another doubt; inactive = no such curve, though single readings can be large; an effect the other way counts as inactive or inconclusive. Potency is read from the fitted curve at half-maximal effect.

SMILES	ELG1 genotoxic	Rab9 prom act	SMN2 splice enh	NPC1 promoter act	FLuc counter
CC(=O)Nc1ccc2c(c1)nc(CCNC(=O)c1ccccc1)n2C	0.8%	0.2%	-17.3%	4.7%	-5.0%
CN(C(=O)CSc1nnc(Nc2ccccc2)s1)c1c(N)n(Cc2ccccc2)c(=O)[nH]c1=O	0.7%	-1.7%	.	1.6%	-29.5%
COc1ccc2ncc3c(-c4ccc(C)c(C)c4)nn(CC(=O)NC4CCCCC4)c3c2c1	.	.	.	.	5.2%
COc1cccc(-c2ccnc3c(-c4ccccc4)c(C)nn23)c1	.	.	?	.	10.7µM*
Cc1cccc(Oc2ccc(Cl)cc2N)c1	2.3%	22.9%	16.9%	14.0%	16.9µM*
Cc1cc(C)nc(Nc2n[nH]c(COc3cccc4ccccc34)n2)n1	0.3%	-16.3%	2.1%	-27.4%	9.5%
O=C(COc1cc(Cl)c(Cl)cc1Cl)Nc1cccc(O)c1	?	-2.6%	.	-1.3%	1.07µM*
NNc1ncnc2c1cnn2-c1ccccc1	-8.5%	0.4%	-10.7%	9.7%	?
O=[N+]([O-])c1ccc2nc(-c3ccc(OC(F)F)cc3)cn2c1	?	1µM*	.	1µM*	?
Cc1ccc(Nc2nc(CSc3n[nH]c(N)n3)cs2)cc1	?	2.24µM*	.	1.12µM*	1.35µM*
Cc1cc2sc3nc(=O)n(-c4ccccc4)c(=O)n3c2cc1C	?	3.16µM*	.	?	16.9µM*
CCOC(=O)c1sc(NC(=O)CC2OC(=O)c3ccccc32)nc1C (configuration not stated)	1.6%	0.2%	.	-3.4%	?
O=C(COc1cccc(NC(=O)c2ccco2)c1)c1ccccc1	0.1%	10.2%	-31.5%	7.0%	16.9µM*
CCC1CCc2sc(C(=O)NCC3CCCO3)cc2C1 (configuration not stated)	?	1.78µM*	.	2.82µM*	5.36µM*
CCn1cc(Cl)c(C(=O)Nc2cccc(C(F)(F)F)c2)n1	-13.9%	27.7%	-6.1%	8.7%	?
COc1ccc(OCc2cc(C(=O)N3CCCCCC3)no2)c(Cl)c1	?	?	.	?	19µM*
Cc1ccc(NC(=O)Cn2c(=O)n(-c3ccc(C)cc3)c(=O)c3ccc(C(=O)NCc4ccccc4Cl)cc32)cc1	.	.	6.2%	.	0.4%
COc1ccccc1N1C(=O)C=C(Sc2nc(C)cc(C)n2)C1=O	0.7%	-13.7%	.	-3.5%	?
Cc1ccc(NC(=O)Nc2c(C)[nH]c(=O)[nH]c2=O)cc1Cl	0.3%	-2.3%	.	-0.4%	4.5%
CCOC(=O)CCc1c(C)nc2cc(-c3cc(OC)cc(OC)c3)[nH]n2c1=O	.	.	-8.3%	.	1.0%
O=C(Nc1nc(-c2ccc(Cl)cc2)cs1)C1=COCCO1	6.9%	16.4%	.	?	23.9µM*
Cc1ccc(NC(=O)c2ccccc2C(=O)O)cc1C	.	.	-4.9%[9.22 µM]	.	.
CCn1cc(C(=O)N2CCCc3ccccc32)c2cc(OC)c(OC)cc2c1=O	2.5%	-11.0%	-10.9%	-0.9%	-0.9%
CN(C(=O)c1ccc2nc(N)sc2c1)c1ccccc1	-0.8%	0.9%	.	-0.3%	-1.5%
Cc1cccc(C(=O)Nc2ccc(NC(=O)c3ccccc3)cc2)c1	-6.2%	-0.9%	.	-0.6%	23.9µM*
SMILES	ELG1 genotoxic	Rab9 prom act	SMN2 splice enh	NPC1 promoter act	FLuc counter
Cn1c(=O)oc2cc(S(=O)(=O)NCc3ccc(F)cc3)ccc21	10.4%	0.4%	.	-2.2%	-2.3%
COc1ccc(OCc2cc(C(=O)N3CCC(c4ccccc4)CC3)no2)c(Cl)c1	16.3%	2.82µM*	.	?	23.9µM*
CC(=O)NCCc1nc2cc(NC(=O)c3ccc(Cl)cc3)ccc2n1C	5.8µM*	1.12µM*	.	0.708µM*	8.49µM*
O=C(c1ccc(Cl)s1)N1CCc2ccccc21	6.51µM*	2.51µM*	22.4µM*	?	3.79µM*
C=CC[C@@H]1C=C[C@H](O/N=C/c2ccc(C(=O)N3[C@H](c4ccc(C)cc4)[C@@H](C)CC[C@H]3C(=O)OC)cc2)[C@@H](CO)O1	-3.6%	-2.9%	-8.7%	-3.3%	7.8%
COc1ccc(Br)cc1CNC(=O)c1cnc2sc(N3CCCC3)nn2c1=O	.	.	.	.	-2.1%
Brc1ccc(-c2noc(CCc3ccccc3)n2)o1	15.4%	19.5%	18.1%	19.0%	23.9µM*
CCOC(=O)c1ccc(NC(=O)CCCc2nc(-c3ccccc3Cl)no2)cc1	.	.	5.1%	.	-13.8%
CN(Cc1nc(C(c2ccccc2)c2ccccc2)no1)CC1COCCO1 (configuration not stated)	?	?	.	?	15.1µM*
NNC(=S)NCc1ccc2c(c1)OCO2	-1.1%	-2.5%	-7.9%	-0.6%	-0.3%
Cc1cccc(/C=N\NC(=O)c2csnn2)c1	?	27.6%	17.1%	?	8.49µM*
COc1cccc(NC(=O)CSc2nc(C)c(Cc3ccccc3)c(=O)[nH]2)c1	.	.	-4.0%	.	?
COc1ccc(/C=N/NC(=O)c2ccccc2O)cc1Cn1cc([N+](=O)[O-])cn1	-4.6%	0.1%	.	1.1%	?
CC(=O)Nc1ccc2nc(-c3ccco3)[nH]c2c1	15.8%	?	?	23.0%	16.9µM*
Cc1ccc(-c2cc3ccccc3nc2N2CCCC2)cc1	-1.9%	-0.2%	-32.3%	-2.8%	-1.9%
COc1ccccc1-c1cnn2c(NCCc3ccccc3)cc(C)nc12	10.3%	19.2%	.	15.4%	10.7µM*
CC(C)(C)C1CCC(=O)N(CCSc2ccccc2)CC1 (configuration not stated)	?	3.16µM*	.	2.51µM*	7.57µM*
C[C@@H](C(=O)Nc1ccc2c(c1)OCCO2)n1nnc2ccccc2c1=O	?	3.55µM*	.	3.55µM*	8.49µM*
NC(=O)c1ccc(NC(=O)c2cccc(Oc3ccccc3)c2)cc1	10.2%	-6.7%	-6.5%	-1.4%	4.9%
CCOc1ccc2nc(N)sc2c1	.	.	28.6%	.	.
Cc1cccc(OCC(=O)Nc2cccc(-c3nnc(-c4ccccc4)o3)c2)c1C	4.5%	20.1%	10µM*	?	1.7%
FC(F)(F)c1cnc(-c2cnc(-c3ccccn3)nc2)c(Cl)c1	1.9%	0.708µM*	11.2µM*	?	10.7µM*
COCCN1CCN(c2c3c(nc4cc(-c5cccc(F)c5)nn24)CCC3)CC1	-7.5%	0.0%	-3.4%	-0.8%	2.9%
COc1ccccc1-c1nnc(SC(C)C(=O)N2CCOCC2)o1 (configuration not stated)	?	-1.7%	.	-1.1%	-9.1%
Cc1ccc(C)c(N=Nc2nc3ccccc3n2C)c1	?	2µM*	?	3.16µM*	0.953µM*
SMILES	ELG1 genotoxic	Rab9 prom act	SMN2 splice enh	NPC1 promoter act	FLuc counter
Cc1ccc2nc(N/N=C/c3ccccc3C#N)nc(-c3ccccc3)c2c1	-5.6%	6.6%	-8.1%	0.9%	10.7µM*
CC(=O)c1cnc2n(c1=O)CCS2	-5.3%	-7.2%	7.6%	-3.3%	-1.0%
Oc1c(Cl)cccc1C=Nc1cc(C(F)(F)F)ccc1N1CCCC1	2.0%	-3.2%	20.8%	-0.4%	1.6%
Cc1c(Cl)cccc1NC(=O)c1cc(C2CC2)on1	?	3.55µM*	9.0%	?	19µM*
Cc1ccc(NC(=O)NCc2ccc3c(c2)CCN3C(=O)c2ccccc2)c(Cl)c1	.	.	.	.	-12.7%
COCC(=O)Nc1c(C(=O)Nc2ccc3c(c2)OCO3)oc2ccccc12	?	3.16µM*	.	3.55µM*	-5.8%
N/C(=N\c1nc2ccccc2o1)NC(=O)c1ccccc1Br	5.8%	?	.	?	12µM*
